3T3 cytotox = Cytotoxic Profiling in NIH 3T3 Cell Line of Diverse Libraries Using Quantitative High-Throughput Screening; NIH 3T3 viability, CellTiter-Glo ATP luminescence, 48-72 h; Potency, µM (top dose mostly 96.7 µM), inactives show at the highest dose activity change, negative = cytotoxicity, most hits filed as inhibitors; 94,000 compounds, 4.3% hits; AID 1345082, 2018; note: nearly all actives have a fitted effect of over 55% in size
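First NIH 3T3 cells are plated at 400 cells/well; next compound is pinned in; then plates incubate 48 or 72 hr at 37 °C; finally CellTiter-Glo is added and luminescence read after 10 min.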
NPR1 antag = Natriuretic polypeptide receptor (hNpr1) antagonism - Primary qHTS | HEK293 hNpr1 GloSensor cGMP, ANP-stimulated luminescence | Potency, µM (series often up to 46.3 µM), without a hit: at the top dose activity change, negative = inhibition, hits mostly inhibitors | 76,000 compounds, 1.6% hits; calls by dose curve; note: nearly all actives have a fitted effect of over 60% in size
Target sequence (P16066 whole entry, looked up): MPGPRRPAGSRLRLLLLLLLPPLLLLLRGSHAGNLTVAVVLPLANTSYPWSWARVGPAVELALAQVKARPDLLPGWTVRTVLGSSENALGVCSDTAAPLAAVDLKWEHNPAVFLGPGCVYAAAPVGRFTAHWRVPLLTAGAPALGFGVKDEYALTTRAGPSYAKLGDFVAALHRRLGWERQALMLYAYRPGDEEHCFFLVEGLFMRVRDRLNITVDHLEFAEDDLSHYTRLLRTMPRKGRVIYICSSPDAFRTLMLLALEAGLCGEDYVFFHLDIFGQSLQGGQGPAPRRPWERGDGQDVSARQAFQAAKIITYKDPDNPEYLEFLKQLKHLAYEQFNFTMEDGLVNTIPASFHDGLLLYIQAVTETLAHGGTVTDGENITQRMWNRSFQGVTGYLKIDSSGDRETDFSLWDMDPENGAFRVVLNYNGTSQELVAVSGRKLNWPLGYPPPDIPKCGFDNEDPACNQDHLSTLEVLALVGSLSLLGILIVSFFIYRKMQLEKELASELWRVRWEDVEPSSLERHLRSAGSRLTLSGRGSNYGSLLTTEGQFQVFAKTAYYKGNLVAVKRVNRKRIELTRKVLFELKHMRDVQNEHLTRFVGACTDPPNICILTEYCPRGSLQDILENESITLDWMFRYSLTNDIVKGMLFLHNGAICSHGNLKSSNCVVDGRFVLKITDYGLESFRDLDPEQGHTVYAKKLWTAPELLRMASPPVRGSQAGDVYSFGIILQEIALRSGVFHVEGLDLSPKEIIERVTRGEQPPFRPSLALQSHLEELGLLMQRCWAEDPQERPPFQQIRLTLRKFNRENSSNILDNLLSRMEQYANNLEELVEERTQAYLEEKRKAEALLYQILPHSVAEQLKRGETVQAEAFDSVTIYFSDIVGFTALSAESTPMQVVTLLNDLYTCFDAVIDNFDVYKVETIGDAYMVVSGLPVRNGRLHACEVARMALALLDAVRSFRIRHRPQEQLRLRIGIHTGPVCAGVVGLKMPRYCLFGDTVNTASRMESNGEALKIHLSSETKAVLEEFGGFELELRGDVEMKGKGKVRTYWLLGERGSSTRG
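HEK293 cells stably expressing human Npr1 and cGMP GloSensor pGS-40F, loaded 2 h with 2% GloSensor reagent, given compound 30 min at room temperature. Luminescence read before and 20 min after 0.1 nM hNppA.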
HEK cytotox = Cytotoxic Profiling in HEK 293 Cell Line of Diverse Libraries Using Quantitative High-Throughput Screening; HEK 293 viability, ATP luminescence (CellTiter-Glo), 48-72 h; Potency, µM (highest dose often 115 µM), for inactives: top-dose activity change, negative = cytotoxicity, actives largely listed as inhibitors; 94,000 compounds, 6.6% hits; note: nearly all actives have a fitted effect of over 60% in size
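HEK 293 cells seeded at 250 cells/well were exposed to compound for 48 or 72 hr at 37 degree Celsius. Viability taken as ATP content by CellTiter-Glo luminescence.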
GPT2 inhibitor = Primary qHTS assay for inhibitors of Glutamate pyruvate transaminase 2 (GPT2); Alanine aminotransferase 2 (Homo sapiens), Q8TD30; Recombinant GPT2, coupled pyruvate oxidase/HRP Amplex Red fluorescence; Potency, µM (top dose mostly 57.7 µM), for the others: at the highest dose activity change, negative = inhibition, actives largely listed as inhibitors; 100,000 compounds, 0.25% hits; AID 1671188, 2021; note: nearly all actives have a fitted effect of over 60% in size
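Recombinant GPT2 (10ng/uL) with 250uM a-KG and 2mM L-alanine, 30 min at room temperature, in HEPES pH 7.5 buffer. Pyruvate detected by pyruvate oxidase/HRP/Amplex Red fluorescence after 30 min in the dark; AOA (50uM) as positive control.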
Luciferase inh = Firefly luciferase inhibition profiling of diverse chemical library using quantitative high-throughput screening; purified P. pyralis luciferase, luminescence, biochemical; 76,000 compounds, 2.5% hits; Luciferin 4-monooxygenase (Photinus pyralis), P08659; Potency, µM (series often up to 115 µM), hits mostly inhibitors; AID 1347043, 2019; note: nearly all actives have a fitted effect of over 65% in size
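Biochemical qHTS: compound (6-point titration) added to 10uM D-luciferin plus 10uM ATP in Tris acetate pH 7.5 buffer with Mg, Tween-20 and BSA, then purified enzyme at 10nM; light output imaged.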
Active calls of the source: *; i = inactive; ? = inconclusive; · = not tested or not shown; [ ] = another dose, or the depositor's remark. This is a sample that favours compounds with a hit; in the whole collection about 10% have one here. Unless noted, calls come from the whole dose curve; as a rule, active = well fitted curve in the direction sought with a large enough effect; inconclusive = small, poorly fitted or top-dose-only effect, or another doubt; inactive = no such curve, though single readings can be large; an effect the other way counts as inactive or inconclusive. % is set by controls: 0 for no effect and ±100 for the full control effect; potency is the fitted concentration of half-maximal effect.

SMILES	3T3 cytotox	NPR1 antag	HEK cytotox	GPT2 inhibitor	Luciferase inh
Cc1ccccc1CN1CCC2(CC1)OC(=O)N(Cc1ccc(O)cc1)C2(C)c1ccccc1 (centres undefined)	31.6µM*	-25.1%	35.5µM*	-18.9%	i
CC(C)CN1C(=O)COC[C@@H]1[C@H](O)c1ccc(NC(=O)c2ccc(F)cc2)cc1	-21.5%[138 µM]	-16.7%[70.6 µM]	-19.7%[172 µM]	i	?
COc1ccc(-c2cc(C(=O)NC3CC3)c3c(C)nn(-c4ccccc4)c3n2)cc1	22.4µM*	·	?	i	·
CN(CC[C@H]1CN(C(=O)c2ccc(C(F)(F)F)cc2)CC[C@H]1CC(=O)O)c1ccccc1	35.5µM*	3.3%	-0.3%	-1.6%	i
COCC(=O)Nc1ccc(-c2noc([C@@H]3CCCN3Cc3ccc(NC(C)=O)cc3)n2)cn1	i	0.0%	-1.8%	3.4%	i
CN1CCN([C@@H]2[C@H](O)[C@H](CO)O[C@@H]2CN(Cc2ccc(Cl)cc2)Cc2cccc(Cl)c2)CC1	28.2µM*	?	?	-0.1%	i
Cn1cnc2cc(-c3ccccc3)cc(C(=O)NCc3cccnc3)c21	?	-4.9%[70.6 µM]	-24.3%[172 µM]	?	i
CC(C)(C)OCC(O)CN1CCC(=O)N(Cc2ccccc2)Cc2cc(F)ccc21 (centres undefined)	?	·	44.7µM*	·	·
COc1ccc(C(=O)N2CCc3cn(C)c4cccc(c34)C2)c(C)c1	?	2.7%	22.4µM*	-5.9%	i
c1cc(Cn2ccc3c(N4CCOCC4)nc(-c4cncnc4)cc32)ccn1	10µM*	-1.8%[70.6 µM]	?	-26.3%[88.5 µM]	i
COC1CCN(c2cc(-c3cccnc3)nc3c(C)noc23)CC1	?	1.7%[70.6 µM]	-13.7%[172 µM]	-13.7%[88.5 µM]	i
c1ccc(CN2CCNc3cnc(Nc4ccc(N5CCOCC5)cc4)cc3C2)cc1	39.8µM*	?	70.8µM*	?	?
O=C(NCCn1cccc1-c1nc(-c2ccc3c(c2)OCO3)no1)c1cccc(Cl)c1	?	-12.1%	?	i	?
Cc1ccc(C(=O)N2CCC(Cn3c(C)cnc3C3CCC3)CC2)cn1	4.6%	3.3%	-0.2%	i	i
COc1cccc(-c2ccccc2NC(=O)C2CCN(Cc3ccccc3F)CC2)c1	44.7µM*	?	?	-19.3%	i
O=C(NCc1cccc(C(F)(F)F)c1)c1ccc2nnc(C3CCCC3)n2c1	?	·	44.7µM*	-4.5%	·
Cc1ccc(CN2CCN(C(=O)C3Cn4cccc4C(=O)N3Cc3cccnc3)CC2)cc1 (centres undefined)	-6.3%	-6.6%	-3.1%	-1.8%	i
COc1ccc(OC)c(-c2ncc3c(n2)OCCN(c2cccc(C(F)(F)F)c2)C3=O)c1	?	-9.4%	-25.0%	3.0%	i
COCCCNc1ncnc2c1CN(C1CCCC1)C(=O)CN2C	-14.6%	·	-0.3%	-9.3%	·
CS(=O)(=O)c1ccc(-n2nc(C(F)(F)F)cc2-c2ccc(F)cc2)cc1	·	·	·	-7.2%	·
CN(C)c1ccc(C(=O)N[C@H]2CO[C@H]3[C@@H]2OC[C@@H]3Nc2nccc(-c3cccs3)n2)cc1	?	-26.5%	44.7µM*	3.2%	?
Cc1ccc(CNC[C@H]2O[C@H](Cc3cc(-c4ccc(F)cc4)on3)CC[C@@H]2O)cc1	31.6µM*	-23.4%[70.6 µM]	39.8µM*	0.2%[88.5 µM]	i
COc1ccc(-n2nc(C)c([C@@H]3C=C[C@@H](NCc4ccccc4)C3)c2C)cc1	?	?	79.4µM*	i	50.1µM*
COC1CCCN(c2ncccc2-c2cc(-c3ccccc3)nc3c(C)noc23)C1 (centres undefined)	?	-30.2%[70.6 µM]	79.4µM*	-0.3%[88.5 µM]	i
O=C(NC1CCN(c2nccc(Nc3ccccc3F)n2)CC1)c1ccccc1F	?	·	?	-10.0%	·
SMILES	3T3 cytotox	NPR1 antag	HEK cytotox	GPT2 inhibitor	Luciferase inh
COC(=O)[C@H](NC(=O)C1=C[C@@H](NC(=O)c2ccc(SC)cc2OC)[C@@H](O)[C@H](O)C1)C(C)C	-4.9%	0.4%	i	-3.0%	i
CCC(CC)c1nc(COC(=O)C2=CN(Cc3ccc(OC)cc3)S(=O)(=O)N=C2C)no1	?	-21.4%	?	1.6%	i
Cn1c(N2CCCCS2(=O)=O)nc(C(=O)NCc2ccc(F)cc2)c(O)c1=O	·	·	·	-8.3%	·
COC1CCOC2(CCN(C(=O)NCCc3ccccc3)CC2)C1 (centres undefined)	2.5%	-2.7%	4.7%	i	28.2µM*
CC(C)(C)CC(=O)NCCc1noc(-c2ccccc2)n1	-25.2%	3.4%	-8.8%	i	i
CCNC(=O)[C@@H]1CCCN1C1(C(=O)NC)CCCCC1	i	4.0%[70.6 µM]	i	-9.9%[88.5 µM]	i
Cc1cc(C)cc(-c2ccc(CN3CCCC3C(=O)N3CCCC(C)C3)cc2)c1 (centres undefined)	?	·	35.5µM*	i	·
Cc1noc(C)c1-c1cc2c(c(-c3cccnc3)c1)C(=O)N(C)C2	?	6.9%[70.6 µM]	-17.5%[172 µM]	3.3%[88.5 µM]	i
CS(=O)(=O)N1CCOc2ccc(CCC(=O)NCCc3ccccc3)cc2C1	-5.6%	6.3%	-19.9%	-0.4%	?
CC1(COCC2CC2)COc2ccc(C(=O)Nc3ccc(Cl)cc3)cc2N1 (centres undefined)	35.5µM*	?	28.2µM*	-12.2%[88.5 µM]	i
Cc1ccc(Nc2ccnc(N3CCN(C(=O)C4CC4)CC3)n2)cc1	31.6µM*	·	70.8µM*	-8.8%[88.5 µM]	·
O=c1cc2c(nn1Cc1ccc(OC(F)(F)F)cc1)CCCCC2	?	-20.8%	44.7µM*	-6.3%	i
Fc1ccc(CN2CC(N3CCc4ccccc43)C2)cc1	-10.3%[138 µM]	·	-16.4%[172 µM]	-23.7%[88.5 µM]	·
CC(=O)N1CC[C@H]2COC(=O)N2c2cc(C)ccc2C1	-16.7%[174 µM]	-0.5%[70.6 µM]	-12.4%[230 µM]	i	i
